The conditions of assay [1]: Ebola virus entry assay, green fluorescence channel.
For assay [2] the following is noted: Ebola virus entry assay, blue channel fluorescence.
For assay [3] the following is noted: Ebola virus entry assay, ratio channel.
For assay [4] the following is noted: Ebola virus entry assay, reporter ratio channel; Channel type: primary.
For assay [5] the following is noted: Ebola virus entry assay, blue channel (ratio component).
Assay [6] is described as follows: qHTS assay for measurement of the activity of small molecule inhibitors on Zika virus induced Caspase-3 activity in human astrocytoma cells (AID 1224859; active means well fitted inhibition curve with a large enough effect;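 further: plate controls were ZIKV-infected untreated cells for no effect and uninfected cells for full effect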). To be noted: SNB-19 ZIKV-induced caspase-3/7, luminescence, 6 h; series mostly up to 45.7 µM. In short, it runs like this:
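Readout is luminescence from Caspase-Glo 3/7 added after a 6 h ZIKV infection (2 FFU/cell) of compound-pretreated (1 h) SNB-19 cells; data expressed as % inhibition versus uninfected and infected wells.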

Assay [7] is described as follows: qHTS assay for measurement of the activity of small molecule inhibitors on Zika virus induced Caspase-3 activity in human iPSC derived neural progenitor cells (hNPCs) (AID 1224857; active means well fitted inhibition curve with a large enough effect; further: % of control where 0% means no effect; nearly all actives have a fitted effect of over 65% in size). As to conditions: hNPCs ZIKV-induced caspase-3/7, Caspase-Glo luminescence, 6 h; series mostly up to 45.7 µM. In short, it runs like this:
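Quantitative HTS format: human iPSC neural progenitors, 1 h compound pretreatment, ZIKV 2 FFU/cell for 6 h at 37 C. Percent inhibition derived from luminescent caspase-3/7 signal between uninfected and infected controls.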
(qHTS replaces the single test concentration by a dilution series.)

Values without a mark were called inactive. Inconclusive results are not listed. For part of these data: Entries with a potency or affinity are not part of this list. Calls of active or inactive are those of the source. Unless noted, how the calls were made is not given here.
Wherever efficacy is given: 0% is about no effect.

For the compound `COC[C@@H](c1ccc(C(F)(F)F)cc1)N1CCN(C2(C)CCN(C(=O)c3c(C)ncnc3C)CC2)C[C@H]1C`, the efficacy in assay [1] is 69.2%. For the same compound, the call in assay [2] and in assay [5] was inactive. In addition, the AC50 in assay [3] and in assay [4] was 25.1 µM (active) throughout.
`CCCCCC(=O)O[C@]1(C(C)=O)CC[C@H]2[C@@H]3CCC4=CC(=O)CC[C@]4(C)[C@H]3CC[C@@]21C`: the efficacy in assay [1] was 74.4%. Further, the result in assay [2], in assay [3], in assay [4] and in assay [5] was inactive.
In the case of `COC(=O)Nc1nc2ccc(Sc3ccccc3)cc2[nH]1`, in assay [1], the efficacy is 73.8%. Also, the result in assay [2] and in assay [5] was inactive. The AC50 in assay [3] and in assay [4] was 4.47 µM (active) each time.
In the case of `C[C@@H]1CCN(C(=O)[C@H](CCCN=C(N)N)NS(=O)(=O)c2cccc3c2NC[C@H](C)C3)[C@@H](C(=O)O)C1`, the efficacy in assay [1] was -39.7%. Moreover, the result in assay [2], in assay [3], in assay [4] and in assay [5] was inactive.
In the case of `Nc1ccc2c(c1)CN1C(=O)c3ccccc3C1=N2`, the efficacy in assay [1] is 64.3%. Moreover, the result in assay [2], in assay [3], in assay [4] and in assay [5] was inactive.
As to `CCOCCn1c(N2CCCN(C)CC2)nc2ccccc21`, in assay [1], the efficacy is 58.4%. Also, the outcome in assay [2], in assay [3] and in assay [5] was inactive. Further, in assay [4], the AC50 (in general, the concentration giving half of the maximal activity seen) was 39.8 µM (active).
`CN1Cc2c(N)cccc2C(c2ccccc2)C1` (stereo not drawn): the efficacy in assay [1] was 99.7%. The values for the AC50 in assay [2], in assay [3] and in assay [4] were 17.8 µM (active), 25.1 µM (active) and 25.1 µM (active), respectively. In addition, in assay [5], the outcome was inactive.
`CCC(=O)O[C@]1(C(=O)COC)[C@@H](C)C[C@H]2[C@@H]3CCC4=CC(=O)C=C[C@]4(C)C3(F)[C@@H](O)C[C@@]21C` (stereo partly drawn): the efficacy in assay [1] is 67.5%. The compound was classed as inactive in assay [2], in assay [4] and in assay [5]. In addition, the AC50 in assay [3] was 7.94 µM (active).
As to `O=C1OC2(c3ccc(O)cc3Oc3cc(O)ccc32)c2ccccc21`, the AC50 was 25.1 µM (active) in assay [1], 7.94 µM (active) in assay [3] and 7.94 µM (active) in assay [4]. The call in assay [2] and in assay [5] was inactive.
Regarding `O=C(Nc1ccc(S(=O)(=O)N2CCOCC2)cc1)c1cc(Cl)ccc1NS(=O)(=O)c1ccc(Cl)s1`, the efficacy in assay [1] was 119%. In addition, the result in assay [2], in assay [3] and in assay [5] was inactive. The AC50 in assay [4] was 39.8 µM (active).
As for `CCCCCOc1ccccc1/C(=C\SC)n1ccnc1`, the efficacy in assay [1] is 106%. Also, the result in assay [2], in assay [3], in assay [4] and in assay [5] was inactive.
`COc1cc(NS(=O)(=O)c2ccc(N)cc2)nc(OC)n1`: in assay [1], the efficacy was 31.6%. For the same compound, the call in assay [2], in assay [3], in assay [4] and in assay [5] was inactive.
As to `CCC(=O)O[C@]1(C(=O)SCF)[C@H](C)C[C@H]2[C@@H]3C[C@H](F)C4=CC(=O)C=C[C@]4(C)[C@@]3(F)[C@@H](O)C[C@@]21C`, the efficacy in assay [1] was 69.2%. In addition, the compound was classed as inactive in assay [2], in assay [3], in assay [4] and in assay [5].
For `CCCCC(=O)O[C@]1(C(=O)CO)CC[C@H]2[C@@H]3CCC4=CC(=O)CC[C@]4(C)[C@H]3[C@@H](O)C[C@@]21C`, the efficacy in assay [1] is 66.7%. Further, the compound was called inactive in assay [2], in assay [3], in assay [4] and in assay [5].
With `CCCCC/C=C\C/C=C\CCCCCCCC(=O)NC(C)c1ccccc1` (stereo not drawn), in assay [1], the efficacy was 130%. Also, the call in assay [2], in assay [3] and in assay [5] was inactive. Also, the concentration at half-maximal activity (AC50) in assay [4] was 39.8 µM (active).
In the case of `c1ccc(CNCCNCc2ccccc2)cc1`, in assay [1], the efficacy was 55.2%. Also, the outcome in assay [2], in assay [3] and in assay [5] was inactive. For the same compound, in assay [4], the AC50 was 25.1 µM (active).
Consider `C[C@@H]1CC[C@H]2[C@@H](C)C(=O)O[C@@H]3O[C@@]4(C)CC[C@@H]1[C@]32OO4`, for which, in assay [1], the efficacy is 76.3%. Moreover, the compound was called inactive in assay [2], in assay [3], in assay [4], in assay [5] and in assay [6].
For `C[C@]12CCC(=O)C=C1[C@@H]1C[C@@H]1[C@H]1[C@@H]3[C@@H]4C[C@@H]4[C@@]4(CCC(=O)O4)[C@@]3(C)CC[C@@H]12`, the efficacy in assay [1] is 65.1%. Further, the compound was called inactive in assay [2], in assay [3] and in assay [5]. The AC50 in assay [4] was 39.8 µM (active).
`CCOC(=O)OCC/C(SC(=O)OCC)=C(\C)N(C=O)Cc1cnc(C)nc1N`: in assay [1], the efficacy is 26.7%. In addition, the outcome in assay [2], in assay [3], in assay [4] and in assay [5] was inactive.
In the case of `O=C(CCCN1CCN(c2ccccn2)CC1)c1ccc(F)cc1`, the efficacy in assay [1] is 28.5%. The call in assay [2], in assay [3], in assay [4] and in assay [5] was inactive.
Regarding `CCOP(=S)(OCC)O/N=C(\C#N)c1ccccc1`, the efficacy in assay [1] is -42.7%. Moreover, the outcome in assay [2], in assay [3], in assay [4], in assay [5] and in assay [6] was inactive. Besides, in assay [7], the Potency result was “inactive”.
Turning to `CCOC(=O)OC(C)OC(=O)[C@@H]1N2C(=O)[C@@H](NC(=O)[C@H](N)c3ccccc3)[C@H]2SC1(C)C` (stereo partly drawn), the efficacy in assay [1] is 47.6%. The outcome in assay [2], in assay [3], in assay [4] and in assay [5] was inactive.
`CCCC(=O)OC[C@@H](OC(=O)CCC)[C@@H](OC(=O)CCC)[C@H](Cn1c2nc(=O)[nH]c(=O)c-2nc2cc(C)c(C)cc21)OC(=O)CCC`: in assay [1], the efficacy was 140%. Also, the outcome in assay [2], in assay [3], in assay [4] and in assay [5] was inactive.
On to `Cc1cc(C)c(/C=C2\C(=O)Nc3ccccc32)[nH]1`, for which the efficacy in assay [1] was 78.6%. The call in assay [2], in assay [3] and in assay [5] was inactive. The AC50 in assay [4] was 35.5 µM (active).

These data come from PubChem BioAssay (NCATS).
